# Experimental data taken from PubChem BioAssay.
# Values without a mark were called inactive. This is one part of the list. Calls of active or inactive are those of the source. Rule as the data show it, unless noted: active = inhibition above about 30%; inactive = the rest.
# Tests used:
# [1] = biological target: Oxytocin receptor (Homo sapiens) (UniProt P30559); assay: oxytocin receptor activation, retest of hits – fluorescence, CHO-OTR cells, triplicate, confirmation (AID 434963;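 active = mean activation above about 20% derived from the earlier single-dose screen, limit read from the data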); settings: Fluo-8 calcium fluorescence, agonist, at 3 µM, stronger effect = higher value
# [2] = biological target: Vasopressin V1a receptor (Homo sapiens) (UniProt P37288); assay: activators of vasopressin V1R in CHO cells – cell-based, triplicate, fluorescence, counter-screen for OXTR agonist project (AID 434991;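 active = mean activation over triplicate exceeds the hit threshold set in the earlier primary screen, cut at about 20% in these data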); settings: Fluo-8 calcium fluorescence, at 3 µM, stronger effect = higher value
# [3] = biological target: Protein-arginine deiminase type-4 (Homo sapiens) (UniProt Q9UM07); assay: protein arginine deiminase 4 blockade, retest – biochemical, fluorescence polarization, confirmation (AID 488796;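 active = mean inhibition across replicates above the hit cutoff set by the earlier primary screen, cut at about 15% in these data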); settings: recombinant PAD4, RCA probe fluorescence polarization; at 6.36 µM; stronger effect = higher value
# Protein-arginine deiminase type-4 (Homo sapiens), sequence (Q9UM07 whole entry, looked up): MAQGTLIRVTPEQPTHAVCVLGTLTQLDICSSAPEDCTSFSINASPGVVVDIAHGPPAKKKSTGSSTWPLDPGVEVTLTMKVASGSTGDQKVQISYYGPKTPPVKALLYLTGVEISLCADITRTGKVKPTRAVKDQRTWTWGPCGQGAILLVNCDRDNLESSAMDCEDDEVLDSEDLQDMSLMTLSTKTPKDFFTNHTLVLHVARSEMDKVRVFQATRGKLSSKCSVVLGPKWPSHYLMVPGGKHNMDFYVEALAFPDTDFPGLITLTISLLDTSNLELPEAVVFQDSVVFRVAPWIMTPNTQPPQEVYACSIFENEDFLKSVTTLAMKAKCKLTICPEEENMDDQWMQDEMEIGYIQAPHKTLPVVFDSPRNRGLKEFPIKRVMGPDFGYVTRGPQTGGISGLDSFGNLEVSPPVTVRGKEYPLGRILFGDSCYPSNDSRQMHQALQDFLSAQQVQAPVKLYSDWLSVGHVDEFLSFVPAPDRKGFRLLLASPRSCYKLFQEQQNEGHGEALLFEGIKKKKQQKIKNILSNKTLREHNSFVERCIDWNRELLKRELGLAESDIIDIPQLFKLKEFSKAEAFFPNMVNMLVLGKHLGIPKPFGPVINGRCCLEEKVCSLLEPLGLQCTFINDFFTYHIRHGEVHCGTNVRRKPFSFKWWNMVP
# [4] = reduced OD of T4-infected AddAB+ E. coli – absorbance, E. coli V3065, T4 phage, triplicate, AddAB inhibitor project, confirmation (AID 488942;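 active = mean inhibition above a set limit taken from the earlier primary screen, cut at about 13% in these data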); settings: E. coli V3065 expressing H. pylori AddAB, at 11.9 µM, stronger effect = higher value
# [5] = reduced OD of phage-infected RecBCD+ V66 E. coli – absorbance, mutant T4 phage, counter-screen for AddAB inhibitor project (AID 488955;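 active = mean inhibition above the mean of solvent-only control wells plus 3 SD, cut at about 4% in these data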); settings: OD growth, at 11.9 µM, stronger effect = higher value
# [6] = bacterial growth inhibitors – absorbance, counter-screen for AddAB inhibitor project, confirmation (AID 488956; in the data active = inhibition above about 25%); settings: bacterial viability, absorbance (AddAB counterscreen); at 11.9 µM; stronger effect = higher value
# [7] = reduced OD of V66 E. coli with T4 gene 2 phage – absorbance, RecBCD inhibitor project, confirmation (AID 651982;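 active = mean inhibition over triplicates exceeding the hit threshold derived in the original primary screen, cut at about 11% in these data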); settings: E. coli V66 + T4 2- phage, growth OD; at 11.9 µM; stronger effect = higher value
# [8] = bacterial growth inhibition – absorbance, high throughput, counter-screen for RecBCD inhibitor project (AID 651983; in the data active = inhibition above about 20%); settings: E. coli viability, absorbance (OD) growth; at 11.9 µM; stronger effect = higher value
# [9] = reduced optical density, T4-challenged addAB+ bacteria – absorbance, E. coli V3065, T4 phage, counter-screen for RecBCD inhibitor project, confirmation (AID 651984;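 active = mean inhibition above the solvent-only control wells' mean plus 3 SD, cut at about 22% in these data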); settings: E. coli expressing H. pylori AddAB + T4 phage, OD growth; at 11.9 µM; stronger effect = higher value
# [10] = biological target: Nuclear receptor coactivator 1 (Homo sapiens) (UniProt Q15788); assay: NCOA1 GAL4-fusion reporter inhibition – cell-based, luminescence, quadruplicate, confirmation (AID 588820;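 active = mean inhibition above 46.68%, the untreated control wells mean plus 3 SD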); settings: HEK293 GAL4-SRC1 luciferase reporter, at 3.6 µM, stronger effect = higher value
# Nuclear receptor coactivator 1 (Homo sapiens), sequence (Q15788 whole entry, looked up, the tested form may be a part): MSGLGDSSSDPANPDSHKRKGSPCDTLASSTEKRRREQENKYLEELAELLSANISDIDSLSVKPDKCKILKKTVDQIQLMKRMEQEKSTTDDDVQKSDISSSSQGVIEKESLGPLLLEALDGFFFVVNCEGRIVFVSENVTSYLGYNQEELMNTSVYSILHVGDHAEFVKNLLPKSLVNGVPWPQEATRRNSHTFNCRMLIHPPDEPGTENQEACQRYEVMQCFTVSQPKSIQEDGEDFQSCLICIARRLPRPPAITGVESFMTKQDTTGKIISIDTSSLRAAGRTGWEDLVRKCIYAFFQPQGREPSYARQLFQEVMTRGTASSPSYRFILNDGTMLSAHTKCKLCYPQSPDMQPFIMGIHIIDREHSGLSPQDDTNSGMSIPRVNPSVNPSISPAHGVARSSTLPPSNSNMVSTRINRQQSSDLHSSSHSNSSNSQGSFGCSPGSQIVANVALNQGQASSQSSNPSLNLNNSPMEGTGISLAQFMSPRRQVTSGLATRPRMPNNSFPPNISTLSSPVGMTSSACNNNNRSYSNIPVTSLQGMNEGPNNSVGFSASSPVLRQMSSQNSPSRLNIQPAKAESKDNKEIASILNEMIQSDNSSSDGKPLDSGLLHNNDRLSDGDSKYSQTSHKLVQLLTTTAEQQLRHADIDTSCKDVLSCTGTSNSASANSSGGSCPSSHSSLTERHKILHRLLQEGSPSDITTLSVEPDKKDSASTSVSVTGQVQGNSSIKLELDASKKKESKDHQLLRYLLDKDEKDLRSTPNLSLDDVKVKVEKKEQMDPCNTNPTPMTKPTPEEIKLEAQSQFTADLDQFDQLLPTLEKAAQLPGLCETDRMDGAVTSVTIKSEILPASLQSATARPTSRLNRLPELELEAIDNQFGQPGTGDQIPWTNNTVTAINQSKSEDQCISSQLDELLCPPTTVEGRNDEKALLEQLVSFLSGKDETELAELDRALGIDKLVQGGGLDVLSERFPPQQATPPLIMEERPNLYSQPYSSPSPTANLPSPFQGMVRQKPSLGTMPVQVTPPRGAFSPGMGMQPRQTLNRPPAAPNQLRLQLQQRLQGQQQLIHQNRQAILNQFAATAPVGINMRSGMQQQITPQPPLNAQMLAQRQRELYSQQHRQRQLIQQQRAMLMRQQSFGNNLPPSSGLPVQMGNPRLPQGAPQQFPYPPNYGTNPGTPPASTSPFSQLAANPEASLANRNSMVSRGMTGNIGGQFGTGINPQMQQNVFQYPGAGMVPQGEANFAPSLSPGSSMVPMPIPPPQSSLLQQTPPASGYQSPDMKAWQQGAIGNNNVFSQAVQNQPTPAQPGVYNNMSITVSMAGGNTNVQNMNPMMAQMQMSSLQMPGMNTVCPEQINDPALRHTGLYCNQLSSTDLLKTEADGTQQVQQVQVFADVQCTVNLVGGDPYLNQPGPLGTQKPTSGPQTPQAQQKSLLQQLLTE
# [11] = repression of VP16-driven luciferase reporter – cell-based, luminescence, high throughput, counter-screen for SRC1 inhibitor project (AID 588824; in the data active = inhibition above about 25%); settings: cell-based VP16 transactivation luciferase luminescence; at 3.6 µM; stronger effect = higher value
# [12] = tested on: transactivating tegument protein VP16 (Human herpesvirus 1); assay: compounds suppressing VP16-driven luciferase signal – cell-based, luminescence, single concentration, counter-screen for SRC2 inhibitor project (AID 652007; in the data active = inhibition above about 36%); settings: cell-based VP16 transactivation luciferase reporter, at 8.9 µM, stronger effect = higher value
# [13] = biological target: Nuclear receptor coactivator 2 (Homo sapiens) (UniProt Q15596); assay: inhibition of GAL4-SRC2 driven luciferase expression – cell-based, luminescence, HEK293, triplicate, confirmation (AID 652008;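 active = mean inhibition above 46.5%, the solvent-only control mean plus 3 SD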); settings: HEK293 GAL4-SRC2 luciferase reporter, at 8.9 µM, stronger effect = higher value
# Nuclear receptor coactivator 2 (Homo sapiens), sequence (Q15596 whole entry, looked up, the tested form may be a part): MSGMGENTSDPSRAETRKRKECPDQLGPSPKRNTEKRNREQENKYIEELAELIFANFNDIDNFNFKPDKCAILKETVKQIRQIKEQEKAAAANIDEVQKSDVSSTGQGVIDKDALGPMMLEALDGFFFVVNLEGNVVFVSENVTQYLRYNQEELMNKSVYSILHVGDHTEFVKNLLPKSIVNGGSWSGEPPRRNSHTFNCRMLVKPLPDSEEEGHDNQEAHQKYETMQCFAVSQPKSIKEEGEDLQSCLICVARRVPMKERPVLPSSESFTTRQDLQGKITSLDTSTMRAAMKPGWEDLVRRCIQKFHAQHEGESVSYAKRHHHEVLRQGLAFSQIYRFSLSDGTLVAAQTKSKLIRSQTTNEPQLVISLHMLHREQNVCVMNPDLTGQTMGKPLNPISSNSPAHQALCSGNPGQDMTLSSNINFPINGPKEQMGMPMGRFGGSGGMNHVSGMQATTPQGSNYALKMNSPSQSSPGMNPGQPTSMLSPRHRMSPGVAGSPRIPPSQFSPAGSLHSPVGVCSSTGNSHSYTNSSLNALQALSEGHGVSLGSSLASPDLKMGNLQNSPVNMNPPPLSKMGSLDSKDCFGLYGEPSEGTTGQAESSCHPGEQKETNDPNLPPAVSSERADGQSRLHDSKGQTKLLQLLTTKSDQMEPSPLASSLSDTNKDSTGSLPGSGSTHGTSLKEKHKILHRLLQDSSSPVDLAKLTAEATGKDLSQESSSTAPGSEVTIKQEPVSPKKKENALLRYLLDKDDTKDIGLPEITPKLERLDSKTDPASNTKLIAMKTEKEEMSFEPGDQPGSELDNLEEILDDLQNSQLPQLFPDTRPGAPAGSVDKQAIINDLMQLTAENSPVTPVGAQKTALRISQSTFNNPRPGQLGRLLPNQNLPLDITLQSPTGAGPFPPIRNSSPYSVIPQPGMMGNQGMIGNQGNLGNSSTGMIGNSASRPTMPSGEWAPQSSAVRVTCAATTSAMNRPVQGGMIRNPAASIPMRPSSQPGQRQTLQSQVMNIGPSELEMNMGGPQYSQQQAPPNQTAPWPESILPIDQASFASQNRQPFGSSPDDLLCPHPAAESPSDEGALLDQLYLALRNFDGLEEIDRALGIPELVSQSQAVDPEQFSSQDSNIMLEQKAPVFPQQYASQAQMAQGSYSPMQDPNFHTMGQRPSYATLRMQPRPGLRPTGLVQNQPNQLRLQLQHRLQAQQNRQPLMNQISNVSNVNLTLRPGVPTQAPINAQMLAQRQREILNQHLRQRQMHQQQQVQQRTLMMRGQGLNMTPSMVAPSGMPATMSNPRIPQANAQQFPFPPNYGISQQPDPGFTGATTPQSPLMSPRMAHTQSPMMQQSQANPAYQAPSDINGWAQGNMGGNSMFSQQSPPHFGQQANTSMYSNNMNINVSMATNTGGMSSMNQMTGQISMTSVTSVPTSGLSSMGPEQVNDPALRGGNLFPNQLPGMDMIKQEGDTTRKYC
# [14] = biological target: Nuclear receptor coactivator 3 (Homo sapiens) (UniProt Q9Y6Q9); assay: NCOA3 GAL4-fusion reporter inhibition – cell-based, luminescence, quadruplicate, confirmation (AID 588792;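 active = mean inhibition over 43.08%, the solvent-only control mean plus 3 SD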); settings: HEK293 GAL4-SRC3 luciferase reporter, at 3.6 µM, stronger effect = higher value
# Nuclear receptor coactivator 3 (Homo sapiens), sequence (Q9Y6Q9 whole entry, looked up, the tested form may be a part): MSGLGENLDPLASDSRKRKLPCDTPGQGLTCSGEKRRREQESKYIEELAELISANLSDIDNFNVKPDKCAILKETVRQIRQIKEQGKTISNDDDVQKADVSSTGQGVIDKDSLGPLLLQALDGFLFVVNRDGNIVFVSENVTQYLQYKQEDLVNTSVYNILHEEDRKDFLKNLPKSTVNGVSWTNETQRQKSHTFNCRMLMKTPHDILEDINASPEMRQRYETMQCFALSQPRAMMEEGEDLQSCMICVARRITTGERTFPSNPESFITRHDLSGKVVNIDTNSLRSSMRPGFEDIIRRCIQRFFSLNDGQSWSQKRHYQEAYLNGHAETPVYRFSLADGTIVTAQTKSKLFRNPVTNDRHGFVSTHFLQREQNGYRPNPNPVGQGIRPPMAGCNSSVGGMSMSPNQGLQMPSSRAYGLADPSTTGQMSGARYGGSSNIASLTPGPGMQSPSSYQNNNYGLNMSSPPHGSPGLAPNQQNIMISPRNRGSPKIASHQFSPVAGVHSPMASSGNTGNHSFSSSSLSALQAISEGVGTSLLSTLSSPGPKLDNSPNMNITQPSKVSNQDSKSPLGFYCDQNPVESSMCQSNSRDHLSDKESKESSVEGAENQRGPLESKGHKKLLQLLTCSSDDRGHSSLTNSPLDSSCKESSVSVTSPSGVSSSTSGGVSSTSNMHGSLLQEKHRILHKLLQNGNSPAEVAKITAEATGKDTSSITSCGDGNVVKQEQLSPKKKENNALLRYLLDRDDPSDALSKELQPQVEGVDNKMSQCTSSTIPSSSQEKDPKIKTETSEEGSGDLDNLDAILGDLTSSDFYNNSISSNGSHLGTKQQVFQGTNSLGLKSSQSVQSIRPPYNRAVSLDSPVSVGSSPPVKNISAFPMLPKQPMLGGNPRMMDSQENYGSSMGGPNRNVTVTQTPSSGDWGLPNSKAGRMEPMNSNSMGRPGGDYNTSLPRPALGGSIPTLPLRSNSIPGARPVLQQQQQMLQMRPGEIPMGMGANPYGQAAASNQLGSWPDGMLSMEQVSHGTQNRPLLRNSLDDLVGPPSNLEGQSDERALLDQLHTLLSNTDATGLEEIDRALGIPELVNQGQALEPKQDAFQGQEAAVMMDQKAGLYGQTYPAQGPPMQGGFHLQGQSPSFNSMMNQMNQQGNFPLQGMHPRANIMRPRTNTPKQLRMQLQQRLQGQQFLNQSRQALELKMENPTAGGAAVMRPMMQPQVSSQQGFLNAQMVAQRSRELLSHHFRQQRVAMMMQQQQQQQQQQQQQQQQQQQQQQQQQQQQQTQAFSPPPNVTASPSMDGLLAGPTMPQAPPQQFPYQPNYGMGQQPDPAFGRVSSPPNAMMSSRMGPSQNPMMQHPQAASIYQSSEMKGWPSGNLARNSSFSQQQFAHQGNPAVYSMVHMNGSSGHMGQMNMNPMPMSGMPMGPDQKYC
# [15] = tested on: transactivating tegument protein VP16 (Human herpesvirus 1), Gal4-VP16 luciferase reporter; assay: repression of VP16-driven luciferase reporter – cell-based, luminescence, high throughput, counter-screen for SRC3 inhibitor project (AID 588794); settings: mammalian cells, at 3.6 µM, stronger effect = higher value
structure (smiles),measurement,setting,value
CC(Cc1ccccc1)NCCC(c1ccccc1)c1ccccc1 (stereo unspecified),activation,[1],11.2%
same,activation,[2],4.33%
COc1ccccc1C1=NCc2nnc(CSC)n2-c2ccc(Cl)cc21,inhibition,[3],12.9%
CN(C)S(=O)(=O)c1cc(C(=O)N2CCC(C(=O)O)(c3ccccc3)CC2)ccc1Cl,inhibition,[4],85.5% (active)
same,inhibition,[5],1.24%
same,inhibition,[6],26.1% (active)
O=[N+]([O-])c1cnc2ccc3ccccc3c2c1,inhibition,[4],103% (active)
same,inhibition,[5],21.8% (active)
same,inhibition,[6],63.5% (active)
same,inhibition,[7],18.2% (active)
same,inhibition,[8],20.3% (active)
same,inhibition,[9],76.8% (active)
O=C1C(=O)c2ccccc2-c2ccccc21,inhibition,[10],95.1% (active)
same,inhibition,[11],93.5% (active)
same,inhibition,[12],96.5% (active)
same,inhibition,[13],98.8% (active)
CNc1ccc2nc3ccccc3[n+](C)c2c1,inhibition,[10],-4.23%
same,inhibition,[11],3.25%
Cc1nc2c(=O)n(C)c(=O)nc-2n(C)n1,inhibition,[12],62.6% (active)
same,inhibition,[13],77.8% (active)
C=C1C(C)C2C(Cc3ccccc3)NC(=O)C23OC(=O)/C=C/C(O)CCCC(C)C/C=C/C3C1O (stereo unspecified),inhibition,[14],10.6%
same,inhibition,[15],22.1%
CCCCNS(=O)(=O)c1ccc(OCC(=O)N2CCN(Cc3ccc4c(c3)OCO4)CC2)cc1,inhibition,[14],10.7%
same,inhibition,[15],26.6%
CCn1nc(/C=C/c2ccccc2)nc2c(=O)n(C)c(=O)nc1-2,inhibition,[14],39.2%
same,inhibition,[15],9.67%
CCCCn1c(O)c(C(C)=Nc2ccc(C(=O)O)cc2)c(=O)[nH]c1=O,inhibition,[14],1.79%
same,inhibition,[15],12.1%
O=c1[nH]c2ccccc2n1C1CCN(C(c2nnnn2-c2ccc3c(c2)OCCO3)C2CC2)CC1 (stereo unspecified),inhibition,[14],25.1%
same,inhibition,[15],23.5%
same,inhibition,[10],-8.7%
same,inhibition,[11],22%
CCN(CCCl)c1cc(CN(C)C)cc(NC(=O)c2ccc(C(=O)Nc3cc(CN(C)C)cc(N(CC)CCCl)c3)cc2)c1,inhibition,[14],94.8% (active)
same,inhibition,[15],92% (active)
O=c1[nH]c2ccccc2n1C1CCN(C(c2cc3ccccc3o2)c2nnnn2Cc2ccccc2)CC1 (stereo unspecified),inhibition,[14],59.9% (active)
same,inhibition,[15],9.7%
same,inhibition,[10],-16%
same,inhibition,[11],11.7%
CCCc1nc2ccc(Br)cc2c(=O)n1-c1ccc([N+](=O)[O-])c(C(F)(F)F)c1,inhibition,[14],-13%
same,inhibition,[15],11.2%
same,inhibition,[10],13.3%
same,inhibition,[11],14.8%
O=c1[nH]c2ccccc2n1C1CCN(C(CCc2ccccc2)c2nnnn2C2CCCC2)CC1 (stereo unspecified),inhibition,[14],23.4%
same,inhibition,[15],7.82%
same,inhibition,[10],-2.66%
same,inhibition,[11],10.8%
